Screens (PubChem)
Sampled rows, rich in hits. Any-hit rate of the full collection: about 12%.
HP1b chromo inh – HP1-beta chromodomain-methylated histone interaction inhibition; P83916; AlphaScreen HP1-beta / biotin-H3K9me3 peptide binding; Potency, µM (titrated, usually from 114 µM), without a hit: at the top dose activity change, negative = inhibition, hits mostly inhibitors; actives 0.56% (n = 390,000); further: nearly all actives have a fitted effect of over 70% in size
Target sequence (P83916 whole entry, looked up): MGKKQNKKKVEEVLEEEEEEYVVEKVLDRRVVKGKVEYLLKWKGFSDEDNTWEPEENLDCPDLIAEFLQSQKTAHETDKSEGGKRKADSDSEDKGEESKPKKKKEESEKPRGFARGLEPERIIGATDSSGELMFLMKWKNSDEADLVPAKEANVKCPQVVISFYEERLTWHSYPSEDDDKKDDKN
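Compound inhibition of the preformed complex between 50 nM HP1-beta and 50 nM biotinylated H3K9me3 peptide was read by AlphaScreen. Buffer was PBS pH 7.4 with 0.01% Tween-20. Incubations ran 30 min at room temperature, with 10 ug/mL donor/acceptor beads.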
L3MBTL1 block – inhibitors of human L3MBTL1 | Potency, µM (doses to about 57.1 µM), inactives show at the highest dose activity, negative = inhibition, hits mostly inhibitors | Q9Y468 | AlphaScreen L3MBTL1–H3K9me1 peptide binding | AID 485360 | actives 0.66% (n = 230,000); further: on the % scale 0 is the no-effect control and ±100 the full control effect; nearly all actives have a fitted effect of over 60% in size
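Read-out is AlphaScreen signal from streptavidin donor and nickel chelate acceptor beads (10 ug/mL final each) bridging L3MBTL1 (50 nM) and biotinylated K9-monomethylated H3(1-15) peptide (75 nM), after 30 min compound exposure at room temperature.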
JMJD2A Tudor inh – inhibitors of human JMJD2A Tudor domain; actives 4.4% (n = 390,000); AlphaScreen JMJD2A-Tudor / H3K4me3 peptide binding; AID 504339; Potency, µM (highest dose often 114 µM), without a hit: at the top dose activity change, negative = inhibition, hits mostly inhibitors; O75164; further: on the % scale 0 is the no-effect control and ±100 the full control effect; nearly all actives have a fitted effect of over 50% in size
BAZ2B inh – inhibitors of human BAZ2B bromodomain. Q9UIF8. AlphaScreen BAZ2B-H3K14Ac peptide displacement. Potency, µM (highest dose often 114 µM), for inactives: at the top dose activity change, negative = inhibition, usual class: inhibitors. actives 4.4% (n = 360,000). AID 504333; further: on the % scale 0 is the no-effect control and ±100 the full control effect; nearly all actives have a fitted effect of over 60% in size
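AlphaScreen luminescence quantifies BAZ2B engagement of H3K14Ac peptide; the protein and biotinylated peptide are both at 50 nM final, buffer PBS pH 7.4 with 0.01% Tween-20, all steps at room temperature.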
Sfp PPTase inh – blocks B. subtilis Sfp PPTase activity | actives 3.5% (n = 310,000) | Potency, µM, without a hit: largest response in the series, negative = inhibition, hits mostly inhibitors | AID 1490 | Biochemical Sfp PPTase activity, qHTS;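 further: the enzyme is Sfp with the accession as filed and its product quenches rhodamine fluorescence; 0% = enzyme reaction without inhibitor and -100% = no enzyme wells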
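Sfp 15 nM + cpd, 15 min RT; start w/ rhodamine-CoA 5 uM, BHQ-2-YbbR 12.5 uM (final); 50 mM Hepes pH 7.6, 10 mM MgCl2, 0.01% NP-40, 0.01% BSA; read 525/598 nm at 0 and 30 min.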
G9a inh – inhibitors of human histone lysine methyltransferase G9a. actives 8.8% (n = 350,000). AID 504332. Q96KQ7. G9a H3K9 monomethylation, AlphaScreen, 2 h. Potency, µM (series often up to 102 µM), for the others: at the highest dose activity, negative = inhibition, usual class: inhibitors; further: on the % scale 0 is the no-effect control and ±100 the full control effect; nearly all actives have a fitted effect of over 75% in size
Target sequence (Q96KQ7 913-1193 limits assumed): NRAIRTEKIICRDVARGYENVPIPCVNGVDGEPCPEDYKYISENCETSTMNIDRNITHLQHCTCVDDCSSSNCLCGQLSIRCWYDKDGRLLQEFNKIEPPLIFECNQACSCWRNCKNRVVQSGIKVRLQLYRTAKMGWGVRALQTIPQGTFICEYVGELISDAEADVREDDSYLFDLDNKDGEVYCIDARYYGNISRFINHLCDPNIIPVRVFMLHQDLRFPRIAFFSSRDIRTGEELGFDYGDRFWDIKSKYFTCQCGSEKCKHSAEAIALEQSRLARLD
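Compounds were preincubated with 20 nM G9a for 15 min, after which biotinylated H3K9 peptide (500 nM) and SAM (20 uM) started a 2 h room-temperature reaction. Monomethylated product was quantified by antibody-based AlphaScreen chemiluminescence.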
The depositor's hits bear a star; u = inconclusive; x = not tested or not shown; ! = not active in a repeat; [ ] = remark or other dose. The call rests on the fitted dose curve; in most records, active means well fitted curve in the direction sought with a large enough effect; inconclusive means small, poorly fitted or top-dose-only effect, or another doubt; inactive means no such curve, though single readings can be large; an effect the other way counts as inactive or inconclusive. Potency means the concentration at half of the fitted maximal effect.

SMILES	HP1b chromo inh	L3MBTL1 block	JMJD2A Tudor inh	BAZ2B inh	Sfp PPTase inh	G9a inh
Nc1cc2c(cc1[N+](=O)[O-])OCCO2	13%	-4%	-19%	-6%	6%	10%[59 µM]
CCN(CC(=O)NCCCN1CCOCC1)S(=O)(=O)c1ccc(Cl)cc1	36%	x	-1%	0%	7%	-3%[59 µM]
CC(=NNC(=S)N1CCN(C2CCCCCC2)CC1)c1ccccn1	u	x	18µM*	x	x	x
COc1ccccc1Cc1nc2ccccc2nc1SCC(=O)NCc1ccc(F)cc1	20%[57 µM]	x	-6%	12%	x	-3%[59 µM]
COc1ccc(-n2c(O)c(/C=N/NS(=O)(=O)c3cc(C)ccc3C)c3ccccc3c2=O)cc1OC	-26%	-13%	50µM*	45µM*	-18%	u
COc1ccc(C2=NN(C(=O)c3ccncc3)C(c3ccccc3O)C2)cc1 (stereo not given)	-5%	x	-24%	-28%	14µM*	u
COc1cc(/C=C/c2nc(C#N)c(NCCc3ccccc3)o2)cc(OC)c1OC	-8%	x	-3%	-26%	x	u
Cc1cc2nc3c(=O)[nH]c(=O)nc-3n(C)c2cc1C=O	x	x	x	x	7%	-11%[59 µM]
O=C(O)c1cc(=O)cc(C(=O)O)[nH]1	44%	6%[11.4 µM]	-10%	-38%	40µM*	1.7µM*!
c1coc(-c2nc3nc4ccccc4nc3n2CC2CCCO2)c1 (stereo not given)	33%	x	-10%	0%	79µM*	50µM*
NC(=O)c1ccsc1NC(=O)CSc1nnc(NC2CC2)s1	-7%	1%	-6%	x	x	x
CCOc1ccc(C2NC(=O)C(C#N)=C(S)N2c2ccc(OC)cc2)cc1OC (stereo not given)	13%	25%	-23%	10%	28µM*	u
COc1ccc(S(=O)(=O)N(C)CC(=O)N2CCN(c3ccccc3)CC2)cc1	13%	x	-22%	-4%	20%	-2%
O=C1NN(c2ccccc2)C(=O)/C1=C/c1ccc(Sc2cccc3ccccc23)o1	u	u	u	10µM*	u	32µM*
COc1cc2c(cc1OC)CN(C(=O)/C=C/c1ccc([N+](=O)[O-])cc1)CC2	0%	x	-29%	u	-10%	50µM*
COc1ccccc1Nc1cc(C)nc(Nc2ccccc2OC)n1	8%	-10%	-23%	u	x	2.2µM*
Cc1cc([N+](=O)[O-])cc(/C=N\NC(=O)C2COc3ccccc3O2)c1O (stereo not given)	30%	25µM*	50µM*	28µM*	20%	-51%
Cc1ccc(S(=O)(=O)C(CNC(=O)COc2ccccc2)c2ccco2)cc1 (stereo not given)	21%	x	-14%	-10%	x	-2%[59 µM]
O=C1CC(c2ccccc2)=Nc2ccccc2N1	17%	x	-13%	6%	-11%	3%[12.7 µM]
CC(/C=C1\SC(=S)N(NC(=O)c2ccncc2)C1=O)=C\c1ccccc1	-14%	-20%	u	u	45µM*	u
O=C(OCCN1CCCCC1)c1ccc(Cl)cc1	34%	x	-2%	-7%	89µM*	-3%[12.7 µM]
CCc1nnc(N/N=C/c2c(C)[nH]c3ccccc23)n1N	24%	-19%	-31%	45µM*	8.9µM*	18µM*
Cc1ccc(OCCC(=O)NNC(=O)c2nn(C)c(=O)c3ccccc23)cc1	25%	0%	-7%	3%	x	-2%[12.7 µM]
CCCc1cc(=O)[nH]c(SCC(=O)NCCN2C(=O)CSC2=O)n1	17%	-5%	-8%	x	x	x
COc1ccc(Cc2nc3ccc(C(=O)NCc4cc(Br)ccc4OC)cc3o2)cc1	21%[57 µM]	x	-8%	-9%	x	3%[59 µM]
SMILES	HP1b chromo inh	L3MBTL1 block	JMJD2A Tudor inh	BAZ2B inh	Sfp PPTase inh	G9a inh
Cc1ccc(C)c(N2CCN(C(=O)c3ccc4c(c3)c(C)c(C)n4C)CC2)c1	u	x	45µM*	35µM*	-16%	32µM*
CC(C)c1ccc(C2OCC(C)([N+](=O)[O-])CO2)cc1 (stereo not given)	13%[57 µM]	x	10%	x	x	x
CN(CCOc1ccccc1)CC(O)COc1ccccc1 (stereo not given)	13%	x	-8%	-5%	6%	u
COc1ccccc1NC(=O)C1C2C=CC(O2)C1C(=O)O (stereo not given)	x	-4%	x	u	-28%	50µM*
CC(C)(C)c1csc(NC(=O)Cn2cnc3ccccc3c2=O)n1	u	-5%	u	1%	20µM*	u
Cc1cc(C)c2c(=O)[nH][nH]c2n1	29%	x	-6%	x	x	x
Cc1cc(C)c(C)c(S(=O)(=O)N2CCC(C(=O)OCC(=O)N3c4ccccc4NC(=O)C3(C)C)CC2)c1C	-10%	x	u	50µM*	-4%	14%[12.7 µM]
CCN(CC)c1ccc(NC(=O)C2CC(=O)N(Cc3ccccc3)C2)cc1 (stereo not given)	u	32µM*	56µM*	45µM*	-22%	11µM*
COc1ccc(-c2cn3cc(C)ccc3n2)cc1F	-16%	2%	20µM*	u	10%	3%[12.7 µM]
CCOC(=O)C1=C(CN2CCN(c3ccc(OC)cc3)CC2)NC(=O)NC1c1ccc(OC)cc1 (stereo not given)	-38%	x	56µM*	40µM*	x	11µM*
CC(=O)NC1=NN(C(C)=O)C(c2ccccc2)S1 (stereo not given)	-24%	-3%	11µM*	-13%	6%	2%
Cc1ccc(N2C(=O)C(CC(=O)Nc3ccc(F)cc3)N(CCC3=CCCCC3)C2=O)cc1 (stereo not given)	31%	x	-13%	-6%	x	13%[59 µM]
O=C(COC(=O)COc1ccccc1)Nc1ncc([N+](=O)[O-])s1	-29%	-6%	79µM*	-36%	x	u
Cc1ncc(C[n+]2csc(CCOC(=O)CC3C4CC5CC(C4)CC3C5)c2C)c(N)n1 (stereo not given)	73%	1%	-8%[57.1 µM]	-29%	4%	50µM*
Cc1nn(Cc2ccccc2)c(C)c1NC(=O)c1cc(C(C)C)on1	34%	x	-8%	1%	x	-3%[59 µM]
COCCCn1c(C(=O)Nc2ccc3c(c2)OCO3)cc2c(=O)n3ccccc3nc21	10%	x	25µM*	-4%	-13%	-5%
CCN1C[C@@H]2[C@@H]3C(=O)N(C)C(=O)[C@@H]3[C@](CC)(C1=O)N2C(=O)c1ccccc1	34%	x	-25%	x	x	x
O=C(NC1CCCCCC1)C1c2ccccc2C(=O)N1C1CC1 (stereo not given)	6%	1%	-5%	-3%	13%	8.9µM*
CN1CCCN(C(c2ccccc2)c2ccc(Cl)cc2)CC1 (stereo not given)	20%	-16%	79µM*	u	-20%	u
CCOc1cc(CNC(=O)C2COc3ccccc3C2)cc(OCC)c1OCC (stereo not given)	21%[57 µM]	x	-10%	-1%	x	0%[59 µM]
Cc1ccc(Nc2nc(N)nc(CN3CCN(Cc4ccc5c(c4)OCO5)CC3)n2)cc1	-9%	-8%	u	56µM*	2%	12%[12.7 µM]
S=C(NCCc1ccccc1)Nc1ccccn1	u	0%	-13%	-24%	-9%	1.4µM*
